From PubChem BioAssay AID493056 (National Center for Advancing Translational Sciences (NCATS), 2011) come the findings set out here.

Molecules are shown by their SMILES. The whole screen tested about 360,000 compounds, of which about 2,400 (0.67%) were called active. Rule as the data show it: active = enhancement above about 30%; inactive = the rest. This excerpt belongs to a sample that is enriched for actives.

Sequence of Thyrotropin-releasing hormone receptor (Homo sapiens) (P34981 whole entry, looked up): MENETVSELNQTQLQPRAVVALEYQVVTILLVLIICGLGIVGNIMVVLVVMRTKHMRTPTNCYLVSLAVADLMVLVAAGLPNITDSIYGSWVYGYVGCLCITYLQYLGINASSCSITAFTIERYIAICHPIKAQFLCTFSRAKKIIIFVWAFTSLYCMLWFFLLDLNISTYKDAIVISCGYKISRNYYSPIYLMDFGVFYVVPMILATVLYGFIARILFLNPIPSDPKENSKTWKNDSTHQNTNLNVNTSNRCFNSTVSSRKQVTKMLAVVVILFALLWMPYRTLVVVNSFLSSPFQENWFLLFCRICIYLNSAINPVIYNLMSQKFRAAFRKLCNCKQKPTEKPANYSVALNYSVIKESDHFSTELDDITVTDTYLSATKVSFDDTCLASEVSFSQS

This assay deals with Thyrotropin-releasing hormone receptor (Homo sapiens) (UniProt P34981). Kind of assay: qHTS for Small Molecule Agonists and Allosteric Enhancers of Human TRH Receptor: Primary Screen for Enhancers. Also: 0% is about no effect. The note with it: TRHR cells, fluo-8 calcium fluorescence, EC20 TRH enhancement; at 2 µM; hits give high values. The source says:
NIH Chemical Genomics Center [NCGC] NIH Molecular Libraries Probe Centers Network [MLPCN] MLPCN Grant: MH089816-01 Assay Submitter (PI): Marvin Gershengorn This project aims to identify small drug-like molecules that activate (agonists) the thyrotropin releasing hormone (TRH) receptor (TRHR) or enhance its TRH-stimulated activity (allosteric enhancers). TRHR, a drug-accessible cell surface receptor expressed in specific brain regions, and its ligand TRH have been implicated in several central nervous system disorders, including depression and anxiety. Small molecule TRHR agonists or allosteric enhancers that are metabolically stable and able to cross the blood-brain barrier might serve as probes to elucidate the roles of brain TRH receptors in animal models, and might be valuable as lead compounds for the development of drugs to treat patients with central nervous system disorders. Upon TRHR-Gq activation in TRHR cells, intracellular calcium is released from stores in the endoplasmic reticulum. […] This primary screen measures compound-induced enhancement of an EC20 stimulation of the receptor by its native ligand.
For the HTS assay freshly prepared cells are plated at a density of 2000/well in 3 ul of complete DMEM medium containing 10% serum in 1536-well plates and cultured over night at 37 C in a humidified incubator with 5% CO2. The next day, 2 ul of a no wash calcium dye (ABD Bioquest) was added to the cells and plates were incubated at room temperature for 1 hour. For the assay, assay plates were loaded into the FDSS kinetic plate reader. A 10 cycle (1 second/cycle) baseline measurement is taken and then the FDSS online 1536 pintool delivers 23 nl of compound library (as well as TRH controls) to the plate. The plate is measured for kinetically at 1 cycle/sec for 180 seconds and is considered to be the agonist portion of the assay (eg, compounds which activate a positive calcium response during this portion are flagged as potential agonists). Following the 180 second read, 1 ul of either an EC20 (positive modulation assay) is delivered by an onboard pipette head. Measurements are taken kinetically for an additional 180 seconds. TRHR FDSS Screening Protocol 1. Reagent, 3 uL 2000 cells/well 1536 TC treated Black plate in media containing 10% FCS 2. Time, 18 hours, 33.5C 5% CO2 (cells grown at 37C) 3. Reagent, 2 uL ABD fluo-8 Ca dye 4. Time, 30 min-1.5hrs hours, Room temp (6 plates/batch) 5. Detector, EX 480/EM 530C, FDSS 10 cycles baseline (1sec/cycle) 6. Compound, 23 nL of stock solution from library 7. Detector, EX 480/EM 530C, FDSS 230 cycles (1sec/cycle) Agonist mode 8. Compound, 1 ul EC20 of TRH made up in HEPES HBSS, 10 nM final 9. Detector, EX 480/EM 530C, FDSS 100 cycles (1sec/cycle) Potentiator mode
`CC(C)(C)c1ccc(OC(=O)N2CCCCC2)cc1`: the enhancement was 2.54% (inactive). In the case of `Cc1ccc(-c2nc3ccccc3c(=O)n2-c2ccc(Br)cn2)cc1` it was 3.56% (inactive). On to `CC(C)Oc1cccc(C(=O)C2CCCN(C3CCOCC3)C2)c1` (stereo not given), for which the enhancement was 5.95% (inactive). The value for `CCOP(=S)(OCC)C(O)CCCCCn1c(=O)c(F)cn(C2CCCO2)c1=O` (stereo not given) was 31.8% (active); that for `CCC(C)n1c(O)c(/C=N/Nc2nc3c(c(=O)n(C)c(=O)n3C)n2C)c(=O)[nH]c1=S` (stereo not given) was -2.9% (inactive). The value for `O=C(c1cc(S(=O)(=O)N2CCOCC2)ccc1F)N1CCC2(CC1)OCCO2` was 5.79% (inactive). Turning to `C/C(CCc1c[nH]c2ccccc12)=N\O`, the enhancement was 30.5% (active). Regarding `CC(C)c1ccc(OCC(=O)N2CCN(C)CC2)c(Br)c1`, the enhancement was -3.04% (inactive). `CC(C)N(CC#CCC1(O)c2ccccc2-c2ccccc21)C(C)C`: the enhancement was -0.877% (inactive).

In the case of `Cc1cccc(Cn2cccc(C(=O)Nc3ccc4c(c3)OCCO4)c2=O)c1`, the enhancement is -1% (inactive).

As for `C[N+]1(C)CCOC(O)(c2ccc(-c3ccc(C4(O)C[N+](C)(C)CCO4)cc3)cc2)C1` (stereo not given), the enhancement was 36.7% (active). In the case of `COc1ccc(CNCCc2c[nH]c3ccccc23)cc1OC` it was 8.12% (inactive); in that of `Cc1ccc(-n2c(/C=C/c3cccc(C(F)(F)F)c3)nc3ccccc3c2=O)cc1`, -5.54% (inactive). With `O=C(OCCN1CCOCC1)C1(c2ccccc2)CCCC1`, the enhancement is -3.33% (inactive). In the case of `CCC/C(=N\O)c1c[nH]c2ccccc12` it was -0.263% (inactive).
